NS1 function inh: blocks influenza NS1 protein function. Potency, µM (series often up to 46.1 µM). 0.4% of 270,000 active. AID 2326; also: actives are rising curves; nearly all actives have a fitted effect of over 50% in size
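Recovery from NS1-induced slow growth read by OD600 in budding yeast switched to galactose assay medium (pH 6.0, -URA) at 1:100 dilution. Compound 23 nl per well; the matching strain lacking NS1 serves as control.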
SARS PLP yeast: SARS-CoV PLP inhibition in yeast | S. cerevisiae expressing SARS-CoV PLpro, growth rescue | 0.19% of 330,000 active | AID 485353 | Potency, µM (doses to about 32.9 µM), usual class: activators; also: nearly all actives have a fitted effect of over 55% in size
Shiga toxin inh: blocks Shiga toxin action in Vero cells. Vero cells, Shiga toxin protein synthesis inhibition reporter. inhibition, % at 38.7 µM. 9.2% of 290,000 active; in the data active = inhibition mostly above about 28%, no sharp cut-off; inactive = mostly below about 43%
Cycloheximide cs: counter-screen for Shiga toxin inhibitors: cycloheximide protein synthesis inhibition; max response, %; AID 2314; cell reporter, cycloheximide protein synthesis inhibition counterscreen; 12% of 300,000 active; in the data active = max response mostly above about 13%, no sharp cut-off; inactive = mostly below about 14%; also: read at 38.3 µM for the half of the compounds with a filed dose
Large screens that a line does not name were inactive. Hits are enriched below; roughly 12% of the tested compounds scored in any of these assays. Unless noted, calls follow the shape of the full dose curve.

COc1cccc(-c2nc(-c3ccc(NC(=O)c4cccs4)cc3)no2)c1	Shiga toxin inh 64, Cycloheximide cs 56
O=C(CSc1nnc(CNC(=O)c2ccco2)o1)Nc1ccccc1C(F)(F)F	none
S=C1N[C@H](c2ccccc2)N[C@H](c2ccccc2)S1	none (no result: SARS PLP yeast, Shiga toxin inh, Cycloheximide cs)
COc1ccc(S(=O)(=O)N2CCN(c3ccc(F)cc3)CC2)cc1C(=O)N1CCOCC1	none
NCc1cc2c3c(c1)CCCN3CCC2	none
O=C(NCc1ccco1)/C(=C/c1ccc(C(F)(F)F)cc1)c1nc2ccccc2[nH]1	NS1 function inh inconclusive, Shiga toxin inh 12, Cycloheximide cs 59
O=C(CCC1CCCC1)Nc1ccon1	none
O=C(Nc1ccc2c(c1)OCO2)C1CC(c2ccccc2O)=NO1 (stereo not given)	Cycloheximide cs active
COc1ccc(Nc2oc(-c3cccs3)nc2C#N)cc1	Shiga toxin inh 146, Cycloheximide cs 62
CCN(c1cccc(C)c1)S(=O)(=O)c1cc(CN2C(=O)c3cccnc3C2=O)ccc1OC	Shiga toxin inh 92, Cycloheximide cs 19
CCOC(=O)C1=C(COC(=O)CCOc2ccc(C)cc2)NC(=O)NC1C (stereo not given)	none (no result: NS1 function inh, Shiga toxin inh, Cycloheximide cs)
CCCCNC(=O)/C=C1\Sc2ccccc2NC1=O	none
CCCCOC(=O)c1ccc(NC(=O)COC(=O)CSc2nc(C)cc(C)n2)cc1	Shiga toxin inh 58, Cycloheximide cs 21
O=C(CSc1ncn[nH]1)Nc1nc(-c2ccccc2)ns1	NS1 function inh inconclusive, Shiga toxin inh 49, Cycloheximide cs 34
Cc1cc2n(n1)SC(Nc1cccc3ccccc13)N2 (stereo not given)	Shiga toxin inh 52, Cycloheximide cs 27
CCOc1ccc(OCC)c(NC(=O)C2CCN(S(=O)(=O)c3c(C)[nH]c(=O)[nH]c3=O)CC2)c1	none (no result: NS1 function inh)
O=C(Cc1c(O)c2ccccc2[nH]c1=O)NC1CCCCCC1	none
Cc1cc(C)n(C(N)=NC(=O)c2ccc([N+](=O)[O-])cc2)n1	Shiga toxin inh 40.4, Cycloheximide cs 28.4
O=C(NCCc1ccccc1F)C1CCCN(c2nc3ccccc3s2)C1 (stereo not given)	none
CCOP(=O)(OCC)C(NC(=O)c1cccs1)c1ccccc1 (stereo not given)	none
Cc1ccc(-c2noc(C3CCCCC3)n2)cc1	Shiga toxin inh 50
COc1ccc(N2CCN(C3CCCN(C(=O)CN4CCCC4=O)C3)CC2)cc1 (stereo not given)	none
CCN1CCN(C(=O)c2cc3c(s2)-c2c(C)cccc2OC3)CC1	Shiga toxin inh 34, Cycloheximide cs 29
O=C(COC(=O)CNS(=O)(=O)c1ccc2ccccc2c1)Nc1ccc2c(c1)OCO2	none
Cc1ccc(Sc2cncc3sc(C(N)=O)cc23)cc1	none (no result: NS1 function inh, SARS PLP yeast)
COCc1nc(-c2ccc(-c3ccc(OC)cc3)nc2OC)no1	Shiga toxin inh active, Cycloheximide cs 47
c1coc(CSc2ncnc3c2oc2ccccc23)c1	Shiga toxin inh 85.3, Cycloheximide cs 56.7
COc1ccc(C(=O)O/N=C(\N)c2ccccc2Cl)cc1OC	Shiga toxin inh 158.8, Cycloheximide cs 33.2
Cc1ccc(C(=O)O/N=C(\N)c2ccccn2)cc1	none
COc1ccc(/C=C/C(=O)c2ccc(NC(=O)c3cccs3)cc2)cc1OC	Shiga toxin inh 70, Cycloheximide cs 22
COc1cc(CNc2ccc(N3CCCC3)cc2)ccc1OCc1ccccc1	Shiga toxin inh 55, Cycloheximide cs 42
Cc1nc(N)sc1-c1csc(Nc2cccc(C(=O)O)c2)n1	none
CN(Cc1nccn1C)C(=O)CCc1nnc(CCC2CCCCC2)o1	none
CCOC(=O)c1ccc(NC(=S)NN2CCOCC2)cc1	NS1 function inh inconclusive, Shiga toxin inh 39.2, Cycloheximide cs 32.2
COc1ccc(C(=O)[C@H]2[C@H]3C(=O)N(c4ccccc4)C(=O)[C@H]3C3C=CC=NN32)cc1 (stereo not given in full)	none
COC1=C/C(=C/c2c(N)n3cc(C)sc3nc2=O)C=CC1=O	Shiga toxin inh 45, Cycloheximide cs 42
O=C(O)CN(c1ccccc1)S(=O)(=O)c1cc(C(F)(F)F)cc(C(F)(F)F)c1	none (no result: NS1 function inh)
CNc1ccc(/C=C(\C#N)c2ccccn2)cc1[N+](=O)[O-]	Shiga toxin inh 69, Cycloheximide cs 45 (no result: NS1 function inh)
NC(=O)Cn1nnc(-c2ccc(NC(=O)c3ccc(F)cc3)cc2)n1	Shiga toxin inh 70, Cycloheximide cs 27 (no result: NS1 function inh)
Cc1cccc(N(C(=O)CCC(=O)Nc2cc(C)on2)C(C(=O)NC2CCCC2)c2ccccc2)c1 (stereo not given)	none
CN1CCN(/N=C/c2ccc(N(C)c3ccccc3)cc2)CC1	Shiga toxin inh 59, Cycloheximide cs 34
Cc1ccc(C(=O)N/N=C/c2ccoc2)cc1C	Shiga toxin inh 63.3, Cycloheximide cs 40.9
CCOC(=O)CCc1c(C)nc2cc(-c3ccc(Cl)cc3)[nH]n2c1=O	none
Cc1ccc2cc(C)c3nnc(SCC(=O)c4cccs4)n3c2c1C	Cycloheximide cs 38
COC(=O)c1ccc2c(=O)n(CCCCCC(=O)NC(C)C)c(=O)[nH]c2c1	none (no result: NS1 function inh)
COc1cc(C2NC(=O)C(C#N)=C(S)N2c2ccc(C)cc2)ccc1OC(C)C (stereo not given)	Shiga toxin inh 77.8, Cycloheximide cs 10.7
